We go through 13 compounds from PubChem BioAssay.

Records with an inconclusive call do not appear. Active and inactive are the calls of the source.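 The calls were made as follows, unless noted: active = compound raises GLP1 secretion from the human gut endocrine cells, with no numeric limit stated; inactive = the rest.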

Assay [1] can be described thus: stimulators of insulin release from INS-1E, primary screen, cell-based, 5 mM glucose, NPC library (AID 1117329;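 active = compound raises insulin release from rat beta cells at 5 mM glucose, no numeric limit stated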). The conditions noted are these: rat INS-1E insulin secretion, at 10 µM, stronger effect = higher value.
Assay [2] can be described thus: growth inhibition of GSK3B-pretreated HCT116 cells – cell-based, CellTiter-Glo, 0.2 to 20 µM (AID 1117336;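 active = compounds lowering colon cancer cell viability after pretreatment blocking the GSK3B kinase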). The conditions noted are these: HCT116 viability after GSK3B inhibitor, at 20 µM, stronger effect = higher value.
Assay [3] can be described thus: inhibition of endothelial tube formation, primary screen, imaging, VEGF stimulated, CD31 staining, tube area, NPC library (AID 1117340;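 active = compound that reduces growth-factor-driven endothelial tube area in a mixed cell culture, no cutoff stated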). The conditions noted are these: VEGF-stimulated ADSC/ECFC co-culture, at 10 µM, stronger effect = higher value.
Assay [4] in a line: glucagon-like peptide 1 release enhancers, primary assay, NCI-H716 cell line, NPC library (AID 1117341). The conditions noted are these: NCI-H716 cells, at 10 µM, stronger effect = higher value.
The nature of assay [5]: HCT116 colon cancer cell growth inhibition, primary screen, CellTiter-Glo luminescence, NPC library (AID 1117342;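 active = compounds that lower survival of HCT116 colon cancer cells in the luminescence readout, no numeric limit stated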). The conditions noted are these: at 20 µM (top of the series). For orientation: Cellular ATP, detected with luciferase, serves as a proxy for viable cell number.
Assay [6] can be described thus: CellTiter-Glo luminescent readout of SW480 viability loss, NPC library primary (AID 1117343;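 active = compounds that lower viability of the colon cancer cells in the luminescence readout, with no numeric limit stated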). The conditions noted are these: CellTiter-Glo luminescence; at 20 µM (top of the series).
The nature of assay [7]: decreased DLD-1 cellular survival, CellTiter-Glo luminescent readout, NPC compound collection, primary HTS (AID 1117346;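 active = compounds that lower survival of DLD-1 colon cancer cells in the luminescence readout, no cutoff given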). As to conditions: DLD-1 viability, CellTiter-Glo luminescence; at 20 µM (top of the series).
In assay [8] the target is 6-phosphogluconate dehydrogenase, decarboxylating (Homo sapiens) (UniProt P52209). In words: 6PGD enzyme inhibitors, primary screen, biochemical, human, recombinant enzyme, NADPH absorbance (AID 1159550;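 active = at least 20% inhibition of 6-phosphogluconate dehydrogenase activity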). The conditions noted are these: recombinant 6PGD, NADPH absorbance 341 nm; at 10 µM; stronger effect = higher value.
Chain of 6-phosphogluconate dehydrogenase, decarboxylating (Homo sapiens) (P52209 whole entry, looked up): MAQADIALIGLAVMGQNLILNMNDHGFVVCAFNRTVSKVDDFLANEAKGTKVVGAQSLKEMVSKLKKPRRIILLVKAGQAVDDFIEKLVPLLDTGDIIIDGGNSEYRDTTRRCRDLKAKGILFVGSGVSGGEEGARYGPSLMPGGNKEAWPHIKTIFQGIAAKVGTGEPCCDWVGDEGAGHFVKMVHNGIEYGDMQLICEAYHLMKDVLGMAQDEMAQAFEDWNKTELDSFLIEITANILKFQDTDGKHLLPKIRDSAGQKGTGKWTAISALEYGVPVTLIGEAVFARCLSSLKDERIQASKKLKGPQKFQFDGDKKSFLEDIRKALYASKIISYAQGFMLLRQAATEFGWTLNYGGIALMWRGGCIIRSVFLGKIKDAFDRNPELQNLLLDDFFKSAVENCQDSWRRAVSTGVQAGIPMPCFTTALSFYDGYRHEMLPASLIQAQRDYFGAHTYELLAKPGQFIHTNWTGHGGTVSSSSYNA
A short description of assay [9]: differential killing of epithelial or mesenchymal cells, primary screen, imaging, PC-3E GFP, TEM4-18 mCherry, co-culture (AID 1345086;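 active = compounds killing one labelled cell type while sparing the other, by normalised counts and ratio limits, not self-fluorescent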;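 as to all read-outs here: cells exposed to compound for 72 h before imaging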;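 as to red/green cell ratio (normalised): normalised mesenchymal count divided by normalised epithelial count so high means epithelial killing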). The conditions noted are these: imaging cell counts, at 1 µM; for red/green cell ratio (normalised): actives lie on both sides, counts scaled to control wells, 1 = unselective.
Assay [10] in a line: modulation of C. elegans fzo-1 (AID 1259413; call rule not given here;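 also: fzo-1 mutant C. elegans worms in liquid wells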). The conditions noted are these: C. elegans fzo-1 modulator screen, mean read-out; stronger effect = higher value.
The nature of assay [11]: growth inhibition of DIPG glioma cells, dose response, cell-based, SU-DIPG-XIII, MIPE4.0, CellTiter-Glo, qHTS (AID 1347061; cut-off not given, nearly all actives have AC50 up to about 37 µM;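 also: cells exposed to compound for 48 hours before readout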). The conditions noted are these: SU-DIPG-XIII viability, CellTiter-Glo ATP luminescence.
Assay [12] in a line: growth inhibition of DIPG glioma cells, dose response, cell-based, JHH-DIPG-1, MIPE4.0, CellTiter-Glo, qHTS (AID 1347062; cut-off not given, nearly all actives have AC50 up to about 27 µM). The conditions noted are these: JHH-DIPG-1 viability, CellTiter-Glo ATP luminescence.
Assay [13] is described as follows: growth inhibition of DIPG glioma cells, dose response, cell-based, SU-DIPG-IV, MIPE4.0, CellTiter-Glo, qHTS (AID 1347063; cut-off not given, nearly all actives have AC50 up to about 30 µM;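 also: compound exposure lasted 48 hours before the viability readout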). As to conditions: SU-DIPG-IV viability, CellTiter-Glo ATP luminescence.
A short description of assay [14]: growth inhibition of DIPG glioma cells, dose response, cell-based, SU-DIPG-XVII, MIPE5.0, CellTiter-Glo, qHTS (AID 1347060; cut-off not given, nearly all actives have AC50 up to about 26 µM;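 also: cells exposed to compound for 48 hours before viability readout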). The conditions noted are these: SU-DIPG-XVII viability, CellTiter-Glo ATP luminescence.
Where [15] appears, read: measured here: epithelial PC-3E GFP cell survival.
Setting [16] is: measured here: mesenchymal TEM4-18 mCherry cell survival.

One may read the inhibition as the change of the read-out against control, counted positive when it falls. By AC50 is commonly meant the concentration giving half of the maximal activity seen.

For the compound `O=C(O)[C@@H](O)[C@H](O)[C@H](O)[C@@H](O)C(=O)O`, the insulin secretion stimulation in assay [1] is 3.6% (inactive). The viability decrease in assay [2] is -8.4% (inactive). Besides, the tube area decrease in [3] is 23.5% (inactive). Moreover, in assay [4], the GLP1 secretion stimulation was -1.9% (inactive). Further, the inhibition of viability in assay [5] is 1.7% (inactive). In addition, the viability decrease (inhibition) in [6] is 57.2% (active); in assay [7], -6.1% (inactive). Moreover, the inhibition in assay [8] was 3.91% (inactive).

As to `CC(=O)Nc1ccc(OCC(O)CNC(C)C)cc1` (stereo not drawn), the insulin secretion stimulation in assay [1] was 5.6% (inactive). The viability decrease in assay [2] is 4.2% (inactive). Moreover, the tube area decrease in assay [3] is -0.3% (inactive). Also, the GLP1 secretion stimulation in assay [4] was -1.9% (inactive). In addition, the inhibition of viability in assay [5] was 11.1% (inactive). Further, the viability decrease (inhibition) in assay [6] is 26.9% (inactive); in [7], 42% (inactive). The inhibition in assay [8] was 2.72% (inactive).

Regarding `C[C@]12C=CC(=O)C=C1CC[C@H]1[C@@H]3C[C@@H](O)[C@](O)(C(=O)CO)[C@@]3(C)C[C@H](O)[C@@]12F`, in [1], the insulin secretion stimulation was -0.5% (inactive). The viability decrease in assay [2] was 8.2% (inactive). Further, the tube area decrease in [3] is -16.1% (inactive). The GLP1 secretion stimulation in assay [4] was -3.1% (inactive). Also, in assay [5], the inhibition of viability is 11% (inactive). The figures for the viability decrease (inhibition) in assay [6] and in [7] were 13.3% (inactive) and 14.8% (inactive), respectively. The inhibition in [8] is -17.6% (inactive).

Take `OC(CCN1CCCCC1)(c1ccccc1)c1ccccc1`: in assay [1], the insulin secretion stimulation is 60.4% (active). The viability decrease in assay [2] was 12.2% (inactive). Moreover, in assay [3], the tube area decrease was 1.5% (inactive). In [4], the GLP1 secretion stimulation is 3.3% (inactive). Also, the inhibition of viability in assay [5] was 23.9% (inactive). In addition, the viability decrease (inhibition) in [6] is 27% (inactive); in assay [7], 2.1% (inactive). For the same compound, the inhibition in assay [8] is 12.5% (inactive). For the same compound, the red/green cell ratio (normalised) in [9] was 0.87 (inactive). The normalised cell number is 1.06 in [9] (setting [15]) and 0.92 in assay [9] (setting [16]).

On to `Oc1c(Cl)cc(Cl)c(Cl)c1Cc1c(O)c(Cl)cc(Cl)c1Cl`, for which, in [1], the insulin secretion stimulation is -3.4% (inactive). The viability decrease in assay [2] was 117% (active). In assay [3], the tube area decrease was 108% (active). For the same compound, in assay [4], the GLP1 secretion stimulation is 17.4% (inactive). In assay [5], the inhibition of viability is 124% (active). Besides, the viability decrease (inhibition) in assay [6] is 149% (active); in assay [7] it was 101% (active). The inhibition in [8] was -10.3% (inactive). Also, in [10], the mean signal was 211 (inactive). For the same compound, the red/green cell ratio (normalised) in assay [9] is 0.64 (inactive). The values for the normalised cell number in assay [9] (setting [15]) and in assay [9] (setting [16]) were 0.83 and 0.53, respectively.

As to `C[n+]1ccccc1/C=N/O`, in [1], the insulin secretion stimulation is 2.2% (inactive). Further, the viability decrease in [2] was 15.7% (inactive). Moreover, the tube area decrease in assay [3] was -4.4% (inactive). Besides, the GLP1 secretion stimulation in assay [4] was -3.1% (inactive). The inhibition of viability in assay [5] was 1.77% (inactive). Further, the viability decrease (inhibition) in assay [6] is -3.4% (inactive); in assay [7] it was 0.4% (inactive). In assay [8], the inhibition was -6.73% (inactive). Further, in assay [10], the mean signal is 252 (inactive). In assay [9], the red/green cell ratio (normalised) is 0.85 (inactive). Besides, the values for the normalised cell number in assay [9] (setting [15]) and in assay [9] (setting [16]) were 1.37 and 1.16, respectively.

With `Cc1ncc([N+](=O)[O-])n1CCO`, in assay [1], the insulin secretion stimulation is -1.4% (inactive). Further, the viability decrease in assay [2] is 55.6% (active). Besides, the tube area decrease in [3] is -14.9% (inactive). In addition, the GLP1 secretion stimulation in [4] was -0.3% (inactive). For the same compound, the inhibition of viability in assay [5] was 18.5% (inactive). For the same compound, the viability decrease (inhibition) in [6] is 75.1% (active); in assay [7] it was 55% (active). Besides, in assay [8], the inhibition was -20.7% (inactive). In addition, the mean signal in assay [10] was 239 (inactive). Moreover, the red/green cell ratio (normalised) in assay [9] is 1.23 (inactive). Further, the normalised cell number in assay [9] (setting [15]) came to 0.93; in [9] (setting [16]), 1.13. Besides, the compound was called inactive in assay [11], in assay [12] and in [13].

Regarding `Oc1ccc(Cl)cc1Cc1cc(Cl)ccc1O`, in [1], the insulin secretion stimulation is -0.9% (inactive). In addition, the viability decrease in assay [2] was 100% (active). Besides, the tube area decrease in assay [3] is 109% (active). The GLP1 secretion stimulation in assay [4] is 30.9% (active). For the same compound, the inhibition of viability in assay [5] was 102% (active). Moreover, the viability decrease (inhibition) was -50.4% (active) in assay [6] and 105% (active) in assay [7]. In addition, the inhibition in assay [8] is -8.92% (inactive).

In the case of `O=C1O[C@H](CO)[C@@H](O)[C@H](O)[C@H]1O`, the insulin secretion stimulation in [1] was 1.8% (inactive). In assay [2], the viability decrease was -0.7% (inactive). For the same compound, in [3], the tube area decrease was -3.8% (inactive). Moreover, the GLP1 secretion stimulation in [4] is -2.6% (inactive). The inhibition of viability in [5] is 14.6% (inactive). Also, the viability decrease (inhibition) is 31.1% (inactive) in [6] and 20% (inactive) in [7]. In assay [8], the inhibition is -9.11% (inactive).

As to `CCOC(=O)n1ccn(C)c1=S`, in [1], the insulin secretion stimulation was 0.6% (inactive). Further, in assay [2], the viability decrease was -40.3% (inactive). Besides, the tube area decrease in assay [3] was 10.6% (inactive). Moreover, the GLP1 secretion stimulation in [4] is 0.3% (inactive). In [5], the inhibition of viability is -5.63% (inactive). Moreover, the viability decrease (inhibition) in [6] is 6.5% (inactive); in [7], 5.3% (inactive). Moreover, the inhibition in assay [8] is 2.95% (inactive).

Regarding `Clc1ccccc1C(c1ccccc1)(c1ccccc1)n1ccnc1`, the insulin secretion stimulation in assay [1] was 0.9% (inactive). In [2], the viability decrease was 110% (active). Also, the tube area decrease in [3] was 73.1% (active). Besides, the GLP1 secretion stimulation in assay [4] was 29.1% (active). Moreover, the inhibition of viability in [5] was 113% (active). Further, the viability decrease (inhibition) was 132% (active) in [6] and 101% (active) in assay [7]. Besides, the inhibition in assay [8] was -6.11% (inactive). Also, the mean signal in assay [10] is 209 (inactive). The red/green cell ratio (normalised) in assay [9] was 1.09 (inactive). Further, the normalised cell number in [9] (setting [15]) was 1.31; in assay [9] (setting [16]), 1.43. In addition, the AC50 in assay [14] was 23.5 µM (active). In addition, the outcome in [11], in assay [12] and in assay [13] was inactive.

`C=CCc1ccc(O)c(OC)c1`: the insulin secretion stimulation in [1] is 4.7% (inactive). Further, in assay [2], the viability decrease is 22.5% (inactive). Besides, in assay [3], the tube area decrease is -3.7% (inactive). Besides, the GLP1 secretion stimulation in assay [4] was 2.4% (inactive). Moreover, the inhibition of viability in [5] is 3.77% (inactive). The viability decrease (inhibition) in assay [6] was -11.7% (inactive); in [7] it was -4.6% (inactive). Further, the inhibition in [8] was -3.83% (inactive). Besides, in assay [9], the red/green cell ratio (normalised) is 1.2 (inactive). Moreover, the normalised cell number in assay [9] (setting [15]) is 0.95; in assay [9] (setting [16]), 1.13.

In the case of `CC(=O)N[C@@H](CS)C(=O)O`, the insulin secretion stimulation in assay [1] is 0.8% (inactive). Besides, the viability decrease in assay [2] was -18.8% (inactive). In addition, the tube area decrease in assay [3] is 18% (inactive). Besides, in [4], the GLP1 secretion stimulation was 0.7% (inactive). Besides, the inhibition of viability in assay [5] is -0.95% (inactive). The results for the viability decrease (inhibition) in assay [6] and in assay [7] were 0.1% (inactive) and 7.4% (inactive), respectively. Further, in assay [8], the inhibition is -17.2% (inactive).
